Measurements from PubChem BioAssay (EPA / NIEHS).
Results filed as inconclusive are left out. Activity calls are given as the source filed them. How the source made its calls, unless noted: active means hit-call score of the fitted dose curve at least 0.9, where 1 is the maximum; inactive means score below 0.9.

Legend:
[1] = biological target: Glucocorticoid receptor (Homo sapiens) (UniProt P04150); assay: ATG_GR_TRANS: Attagene TRANS-FACTORIAL HepG2 Assay for human Glucocorticoid Receptor (GR) (AID 2282978; active means hit-call score of the fitted dose curve at least 0.9, where 1 is the maximum;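 further: activators score as hits since higher reporter transcript over DMSO is fitted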); conditions: HepG2 Attagene TRANS GR reporter, mRNA transcription
Chain of Glucocorticoid receptor (Homo sapiens) (P04150 whole entry, looked up, the tested form may be a part): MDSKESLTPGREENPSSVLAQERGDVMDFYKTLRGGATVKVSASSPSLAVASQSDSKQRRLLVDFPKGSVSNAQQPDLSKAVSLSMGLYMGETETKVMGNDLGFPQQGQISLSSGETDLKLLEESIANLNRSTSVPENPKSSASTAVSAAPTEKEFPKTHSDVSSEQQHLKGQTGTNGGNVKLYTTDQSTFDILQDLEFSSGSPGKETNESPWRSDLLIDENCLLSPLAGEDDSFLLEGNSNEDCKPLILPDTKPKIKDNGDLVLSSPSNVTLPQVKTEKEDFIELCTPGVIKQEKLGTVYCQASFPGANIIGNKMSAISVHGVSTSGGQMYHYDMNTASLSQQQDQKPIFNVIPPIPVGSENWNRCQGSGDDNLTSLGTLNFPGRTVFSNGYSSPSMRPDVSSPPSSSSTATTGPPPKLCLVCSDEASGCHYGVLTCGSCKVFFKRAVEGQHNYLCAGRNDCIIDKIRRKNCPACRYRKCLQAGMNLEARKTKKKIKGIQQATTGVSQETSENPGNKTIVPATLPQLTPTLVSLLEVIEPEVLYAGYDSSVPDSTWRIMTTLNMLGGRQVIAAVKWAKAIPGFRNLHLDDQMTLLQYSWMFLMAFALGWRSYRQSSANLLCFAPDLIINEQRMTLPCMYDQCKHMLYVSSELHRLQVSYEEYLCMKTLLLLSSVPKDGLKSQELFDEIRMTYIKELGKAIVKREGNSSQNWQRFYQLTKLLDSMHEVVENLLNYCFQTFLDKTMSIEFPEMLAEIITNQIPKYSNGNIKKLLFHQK
Method in brief: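 HepG2 cells transiently transfected with multiplexed reporter units in which chimeric NR-GAL4 proteins drive GAL4-UAS reporters; 24 h compound exposure. Reporter mRNA measured by RT-PCR, 6-FAM labelling, HpaI digestion and capillary electrophoresis; gain-of-signal fitted versus DMSO.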

[2] = biological target: Bile acid receptor (Homo sapiens) (UniProt Q96RI1); assay: ATG_FXR_TRANS: Attagene TRANS-FACTORIAL HepG2 Assay for Farnesoid X Receptor (FXR) (AID 2282979; active means hit-call score of the fitted dose curve at least 0.9, where 1 is the maximum;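 further: hits raise reporter mRNA above DMSO so AC50 marks FXR activation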); conditions: HepG2 Attagene TRANS FXR-GAL4 reporter transcription
Chain of Bile acid receptor (Homo sapiens) (Q96RI1 whole entry, looked up, the tested form may be a part): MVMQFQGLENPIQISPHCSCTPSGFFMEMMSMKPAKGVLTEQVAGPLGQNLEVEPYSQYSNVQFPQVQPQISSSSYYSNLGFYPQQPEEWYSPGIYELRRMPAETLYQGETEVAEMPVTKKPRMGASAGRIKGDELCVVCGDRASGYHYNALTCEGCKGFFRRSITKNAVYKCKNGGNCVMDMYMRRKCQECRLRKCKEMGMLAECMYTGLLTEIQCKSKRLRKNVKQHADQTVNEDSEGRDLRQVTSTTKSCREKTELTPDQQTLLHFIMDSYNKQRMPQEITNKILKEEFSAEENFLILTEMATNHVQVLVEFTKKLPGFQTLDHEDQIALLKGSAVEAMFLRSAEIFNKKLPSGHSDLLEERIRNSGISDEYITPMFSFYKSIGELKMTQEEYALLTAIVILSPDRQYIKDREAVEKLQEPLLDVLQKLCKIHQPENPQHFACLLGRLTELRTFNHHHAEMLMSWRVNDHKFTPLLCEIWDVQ
Method in brief: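 After 24 h chemical treatment of transfected HepG2 cells, GAL4-UAS reporter transcripts driven by an exogenous FXR-GAL4 fusion were measured by RT-PCR and capillary electrophoresis. Increases over DMSO were fitted.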

[3] = ATG_M_32_TRANS: Attagene TRANS-FACTORIAL HepG2 Assay for M32 Transcription Factor (Internal Marker) (AID 2282984; active means hit-call score of the fitted dose curve at least 0.9, where 1 is the maximum;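 further: transcript level of a background control reporter unit measured by RT-PCR and capillary electrophoresis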); conditions: HepG2 Attagene TRANS M32 internal marker reporter
Method in brief: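 Internal background reporter in transfected HepG2: after 24 h chemical exposure, RNA reverse-transcribed, reporter cDNA amplified, fluorescently labelled and HpaI-cut, then sized by capillary electrophoresis. Gain of signal fitted against DMSO control.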

[4] = biological target: Transcriptional activator Myb (Homo sapiens) (UniProt P10242); assay: ATG_Myb_CIS: Attagene CIS-FACTORIAL HepG2 Assay for human Myeloblastosis (Myb) Proto-Oncogene Transcription Factor (AID 2282986); conditions: HepG2 Attagene CIS-FACTORIAL Myb reporter transcription; actives raise or lower the signal
Chain of Transcriptional activator Myb (Homo sapiens) (P10242 whole entry, looked up): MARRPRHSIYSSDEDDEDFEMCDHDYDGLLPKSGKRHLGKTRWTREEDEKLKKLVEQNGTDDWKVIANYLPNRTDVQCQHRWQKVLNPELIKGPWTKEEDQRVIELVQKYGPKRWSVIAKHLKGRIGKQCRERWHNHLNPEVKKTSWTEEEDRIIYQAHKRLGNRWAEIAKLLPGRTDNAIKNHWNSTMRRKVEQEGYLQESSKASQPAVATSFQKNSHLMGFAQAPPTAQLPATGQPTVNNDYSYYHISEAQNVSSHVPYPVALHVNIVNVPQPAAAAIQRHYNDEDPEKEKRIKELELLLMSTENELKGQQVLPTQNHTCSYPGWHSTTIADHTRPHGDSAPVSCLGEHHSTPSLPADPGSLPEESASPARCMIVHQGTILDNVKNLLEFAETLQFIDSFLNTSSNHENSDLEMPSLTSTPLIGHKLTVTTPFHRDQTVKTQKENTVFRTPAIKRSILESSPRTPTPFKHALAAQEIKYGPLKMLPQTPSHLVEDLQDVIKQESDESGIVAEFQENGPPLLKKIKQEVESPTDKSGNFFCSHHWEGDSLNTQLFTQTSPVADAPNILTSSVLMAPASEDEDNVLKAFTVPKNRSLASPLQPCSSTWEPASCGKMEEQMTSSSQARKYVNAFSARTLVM
Method in brief: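 HepG2 cells were transiently transfected with cis-regulated multiple reporter transcription units reflecting endogenous Myb activity, then exposed to compound for 24 hours. Reporter mRNA was measured by RT-PCR with capillary electrophoresis; bidirectional fitting versus DMSO baseline.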

[5] = biological target: Nuclear respiratory factor 1 (Homo sapiens) (UniProt Q16656); assay: ATG_NRF1_CIS: Attagene CIS-FACTORIAL HepG2 Assay for human Nuclear Respiratory Factor 1 (NRF1) Orphan Gene (AID 2282987); conditions: HepG2 NRF1 cis-element reporter, Attagene multiplex; actives raise or lower the signal
Chain of Nuclear respiratory factor 1 (Homo sapiens) (Q16656 whole entry, looked up): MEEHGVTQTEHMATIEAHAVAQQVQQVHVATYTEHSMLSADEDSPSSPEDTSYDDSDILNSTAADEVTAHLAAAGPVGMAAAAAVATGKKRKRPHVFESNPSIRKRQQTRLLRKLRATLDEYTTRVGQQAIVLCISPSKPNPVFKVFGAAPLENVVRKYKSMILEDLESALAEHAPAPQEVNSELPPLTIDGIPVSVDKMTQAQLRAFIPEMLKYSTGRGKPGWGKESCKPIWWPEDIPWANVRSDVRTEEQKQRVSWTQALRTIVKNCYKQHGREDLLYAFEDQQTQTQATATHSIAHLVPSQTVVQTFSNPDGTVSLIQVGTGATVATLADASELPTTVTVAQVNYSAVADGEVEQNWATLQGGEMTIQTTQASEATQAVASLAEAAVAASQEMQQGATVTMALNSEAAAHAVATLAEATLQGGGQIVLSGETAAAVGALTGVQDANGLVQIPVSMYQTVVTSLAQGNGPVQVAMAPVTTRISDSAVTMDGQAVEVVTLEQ
Method in brief: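 HepG2 cells transiently transfected with multiple reporter transcription units under cis-regulatory promoter control, so endogenous transcription-factor activity is read. After 24 h compound exposure, reporter mRNA quantified by RT-PCR, fluorescent labelling, HpaI digestion and capillary electrophoresis; bidirectional fitting versus DMSO.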

[6] = ATG_NFI_CIS: Attagene CIS-FACTORIAL HepG2 Assay for human Nuclear Factor I (NFI) (AID 2282989); conditions: HepG2 cis-regulatory reporter, NFI response element transcription; actives raise or lower the signal
Method in brief: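 Reporter transcripts were measured by RT-PCR with fluorescent primer extension and capillary electrophoresis 24 h post-treatment. HepG2 cells carried transiently transfected cis-regulated reporter constructs reporting endogenous factor activity; gain or loss fitted against DMSO baseline.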

[7] = biological target: Myc proto-oncogene protein (Homo sapiens) (UniProt P01106); assay: ATG_Myc_CIS: Attagene CIS-FACTORIAL HepG2 Assay for human Myelocytomatosis (Myc) Proto-Oncogene Transcription Factor (AID 2282990); conditions: HepG2, Attagene cis-reporter transcription factor activity; actives raise or lower the signal
Chain of Myc proto-oncogene protein (Homo sapiens) (P01106 whole entry, looked up, the tested form may be a part): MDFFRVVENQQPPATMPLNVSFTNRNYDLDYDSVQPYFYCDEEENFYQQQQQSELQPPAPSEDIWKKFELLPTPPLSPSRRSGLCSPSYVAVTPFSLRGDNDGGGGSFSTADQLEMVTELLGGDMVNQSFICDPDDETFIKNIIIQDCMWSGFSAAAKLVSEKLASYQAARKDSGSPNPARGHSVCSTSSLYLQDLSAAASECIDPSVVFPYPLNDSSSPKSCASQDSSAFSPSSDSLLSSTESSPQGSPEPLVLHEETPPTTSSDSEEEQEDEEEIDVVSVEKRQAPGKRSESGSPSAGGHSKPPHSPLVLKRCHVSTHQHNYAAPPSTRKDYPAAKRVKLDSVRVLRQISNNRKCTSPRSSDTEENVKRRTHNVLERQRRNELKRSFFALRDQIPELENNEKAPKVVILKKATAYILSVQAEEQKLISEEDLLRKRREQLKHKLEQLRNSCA
Method in brief: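 After 24 h chemical treatment of HepG2 cells carrying multiplexed cis-regulated reporter constructs, reporter transcripts quantified by RT-PCR and capillary electrophoresis of fluorescent fragments. Gain or loss fitted against DMSO baseline.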

[8] = ATG_NF_kB_CIS: Attagene CIS-FACTORIAL HepG2 Assay for human Nuclear Factor Kappa B (NF-kB) (AID 2282991); conditions: HepG2 Attagene cis-factorial NF-kB reporter mRNA; actives raise or lower the signal
Method in brief: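 HepG2 cells transiently transfected with multiplexed cis-element reporter units measuring endogenous transcription factor activity; reporter mRNA read 24 h after dosing by RT-PCR, fluorescent labelling, HpaI digestion and capillary electrophoresis. Bidirectional fit against DMSO baseline.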

[9] = ATG_NRF2_ARE_CIS: Attagene CIS-FACTORIAL HepG2 Assay for human Nuclear Factor Erythroid 2 Related Factor 2 (NFR2) response to Antioxidant Response Elements (ARE) (AID 2282992); conditions: HepG2 Attagene ARE/NRF2 reporter, transcription factor activity; actives raise or lower the signal
Method in brief: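 Endogenous transcription factor activity read out as reporter transcript levels (RT-PCR plus capillary electrophoresis, fluorescence) in transiently transfected HepG2 cells. Measured at 24 h after dosing; gain or loss of signal fitted versus DMSO.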

[10] = ATG_Oct_MLP_CIS: Attagene CIS-FACTORIAL HepG2 Assay for human Octamer-Binding Transcription Factor (Oct) (AID 2282993); conditions: HepG2 Attagene cis-factorial Oct reporter, mRNA; actives raise or lower the signal
Method in brief: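 Readout is reporter transcript level from RT-PCR with fluorescent primer extension and capillary electrophoresis, fitted in both directions against DMSO. Transfected HepG2 reporter units report endogenous factor activity after 24 h dosing.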

[11] = biological target: Cellular tumor antigen p53 (Homo sapiens) (UniProt P04637); assay: ATG_p53_CIS: Attagene CIS-FACTORIAL HepG2 Assay for human p53 Transcription Factor (AID 2282994); conditions: HepG2 p53 cis-element reporter, Attagene mRNA; actives raise or lower the signal
Chain of Cellular tumor antigen p53 (Homo sapiens) (P04637 whole entry, looked up): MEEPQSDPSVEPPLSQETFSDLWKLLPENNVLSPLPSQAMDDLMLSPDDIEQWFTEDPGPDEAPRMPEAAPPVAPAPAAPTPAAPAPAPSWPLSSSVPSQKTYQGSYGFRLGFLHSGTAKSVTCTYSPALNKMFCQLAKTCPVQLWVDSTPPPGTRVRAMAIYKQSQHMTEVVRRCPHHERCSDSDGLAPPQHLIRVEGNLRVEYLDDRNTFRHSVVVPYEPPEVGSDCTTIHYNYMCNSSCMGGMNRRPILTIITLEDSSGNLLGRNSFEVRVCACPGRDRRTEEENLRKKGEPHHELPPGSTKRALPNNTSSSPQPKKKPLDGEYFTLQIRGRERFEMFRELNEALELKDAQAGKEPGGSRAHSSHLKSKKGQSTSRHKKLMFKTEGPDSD
Method in brief: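 Endogenous p53 activity read in transiently transfected HepG2 from a cis-element-driven reporter transcript after 24 h exposure. RNA reverse-transcribed, PCR-amplified, fluorescently labelled and sized by capillary electrophoresis; gain or loss fitted against DMSO baseline.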

[12] = biological target: Nuclear receptor subfamily 4 group A member 2 (Homo sapiens) (UniProt P43354); assay: ATG_NURR1_TRANS: Attagene TRANS-FACTORIAL HepG2 Assay for human Nuclear Receptor Related Protein 1 (NURR1) (AID 2282985; active means hit-call score of the fitted dose curve at least 0.9, where 1 is the maximum); conditions: HepG2 Attagene TRANS reporter, mRNA readout
Chain of Nuclear receptor subfamily 4 group A member 2 (Homo sapiens) (P43354 whole entry, looked up, the tested form may be a part): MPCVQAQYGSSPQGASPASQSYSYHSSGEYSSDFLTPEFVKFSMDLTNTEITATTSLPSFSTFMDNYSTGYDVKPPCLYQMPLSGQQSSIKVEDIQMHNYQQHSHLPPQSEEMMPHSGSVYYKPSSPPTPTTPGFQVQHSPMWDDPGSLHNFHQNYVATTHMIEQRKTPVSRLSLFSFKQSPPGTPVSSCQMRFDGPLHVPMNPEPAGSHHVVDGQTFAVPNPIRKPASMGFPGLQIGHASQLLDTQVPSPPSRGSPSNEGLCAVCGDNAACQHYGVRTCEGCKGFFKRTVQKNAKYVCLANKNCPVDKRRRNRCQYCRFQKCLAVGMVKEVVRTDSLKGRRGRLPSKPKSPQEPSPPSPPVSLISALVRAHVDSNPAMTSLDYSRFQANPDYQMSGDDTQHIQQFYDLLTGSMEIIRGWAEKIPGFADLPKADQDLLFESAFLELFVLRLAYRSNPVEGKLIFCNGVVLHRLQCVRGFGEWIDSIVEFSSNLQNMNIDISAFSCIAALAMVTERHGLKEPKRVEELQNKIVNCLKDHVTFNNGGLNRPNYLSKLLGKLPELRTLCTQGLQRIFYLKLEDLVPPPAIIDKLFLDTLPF
Method in brief: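 Reporter transcript induction, measured by RT-PCR with fluorescent labelling, HpaI digestion and capillary electrophoresis, after 24 hr dosing of human HepG2 cells transiently expressing an exogenous NR-Gal4 fusion with GAL4-UAS-driven reporters; DMSO as baseline.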

[13] = BSK_3C_TissueFactor: BioMAP Diversity Plus: 3C Assay for Tissue Factor Biomarker Activity (AID 2282997); conditions: BioMAP 3C HUVEC, tissue factor biomarker readout; actives raise or lower the signal
Method in brief: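 In this endothelial system, HUVEC are treated for 24 h and Tissue Factor is assessed by ELISA, normalised to DMSO.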

[14] = BSK_3C_uPAR: BioMAP Diversity Plus: 3C Assay for Urokinase-type plasminogen activator receptor (uPAR) Biomarker Activity (AID 2282998); conditions: BioMAP 3C HUVEC, uPAR biomarker ELISA; actives raise or lower the signal
Method in brief: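 Cell-surface uPAR on HUVEC (3C system) read by ELISA at 24 h post-treatment, with DMSO as baseline and fitting in both directions. Parallel cultures stained with SRB to flag overt cytotoxicity.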

[15] = BSK_3C_VCAM1: BioMAP Diversity Plus: 3C Assay for Vascular cell adhesion molecule 1 (VCAM1) Biomarker Activity (AID 2282999); conditions: BioMAP 3C HUVEC, VCAM1 ELISA, cytokine-stimulated; actives raise or lower the signal
Method in brief: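 Activity fitted in both directions relative to DMSO, with ELISA measurement of the surface marker on primary HUVEC (3C) at 24 h post-treatment; parallel SRB staining (0.1% SRB, TCA-fixed, 560 nm) flagged overt cytotoxicity.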

[16] = biological target: Oxysterols receptor LXR-beta (Homo sapiens) (UniProt P55055); assay: ATG_LXRb_TRANS: Attagene TRANS-FACTORIAL HepG2 Assay for human Liver X Receptor beta (LXRb) (AID 2282981; active means hit-call score of the fitted dose curve at least 0.9, where 1 is the maximum); conditions: HepG2 Attagene TRANS GAL4-LXRb reporter, mRNA
Chain of Oxysterols receptor LXR-beta (Homo sapiens) (P55055 whole entry, looked up, the tested form may be a part): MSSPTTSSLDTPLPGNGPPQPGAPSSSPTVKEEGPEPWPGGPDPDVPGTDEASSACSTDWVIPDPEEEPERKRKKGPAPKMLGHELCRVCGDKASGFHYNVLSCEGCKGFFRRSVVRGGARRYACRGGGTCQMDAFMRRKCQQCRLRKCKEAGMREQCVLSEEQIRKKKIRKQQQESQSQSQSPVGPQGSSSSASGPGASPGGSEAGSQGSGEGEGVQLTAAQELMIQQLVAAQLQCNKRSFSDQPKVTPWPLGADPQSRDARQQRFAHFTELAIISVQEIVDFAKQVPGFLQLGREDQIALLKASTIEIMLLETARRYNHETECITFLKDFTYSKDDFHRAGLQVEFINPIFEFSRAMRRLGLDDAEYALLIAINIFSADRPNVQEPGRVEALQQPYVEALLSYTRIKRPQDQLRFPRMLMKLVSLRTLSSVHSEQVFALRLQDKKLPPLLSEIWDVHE
Method in brief: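 After 24 h chemical treatment of transfected HepG2 cells carrying exogenous NR-Gal4 chimeras, reporter mRNA was quantified by fluorescent RT-PCR and capillary electrophoresis; activity taken as increase over DMSO controls.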

[17] = biological target: Hepatocyte nuclear factor 4-alpha (Homo sapiens) (UniProt P41235); assay: ATG_HNF4a_TRANS: Attagene TRANS-FACTORIAL HepG2 Assay for human Hepatocyte Nuclear Factor 4 alpha (HNF4a) (AID 2282982; active means hit-call score of the fitted dose curve at least 0.9, where 1 is the maximum); conditions: HepG2 HNF4a transactivation reporter, mRNA readout
Chain of Hepatocyte nuclear factor 4-alpha (Homo sapiens) (P41235 whole entry, looked up, the tested form may be a part): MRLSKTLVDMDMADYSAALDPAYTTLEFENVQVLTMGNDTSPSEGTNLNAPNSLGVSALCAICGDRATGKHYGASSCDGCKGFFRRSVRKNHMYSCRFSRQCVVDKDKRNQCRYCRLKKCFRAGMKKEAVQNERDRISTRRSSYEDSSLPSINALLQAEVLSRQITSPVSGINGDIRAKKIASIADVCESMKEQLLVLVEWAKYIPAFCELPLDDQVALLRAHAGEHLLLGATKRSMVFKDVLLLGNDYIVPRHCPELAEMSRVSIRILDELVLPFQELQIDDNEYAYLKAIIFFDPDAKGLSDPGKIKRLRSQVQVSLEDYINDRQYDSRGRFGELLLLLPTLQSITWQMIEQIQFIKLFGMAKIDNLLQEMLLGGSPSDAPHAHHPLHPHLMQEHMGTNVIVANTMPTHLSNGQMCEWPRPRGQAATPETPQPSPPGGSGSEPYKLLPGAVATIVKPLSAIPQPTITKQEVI
Method in brief: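 Activity of an exogenous HNF4a–Gal4 fusion scored as induced GAL4-UAS reporter transcripts after 24 h chemical exposure of transfected human HepG2 cells. Read-out via RT-PCR with 6-FAM labelling and capillary electrophoresis; rise over DMSO baseline.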

[18] = ATG_M_06_TRANS: Attagene TRANS-FACTORIAL HepG2 Assay for M06 Transcription Factor (Internal Marker) (AID 2282983; active means hit-call score of the fitted dose curve at least 0.9, where 1 is the maximum); conditions: HepG2 Attagene TRANS M06 internal marker reporter
Method in brief: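 Multi-reporter-transfected HepG2, 24 h treatment; reporter transcripts quantified via RT-PCR, primer-extension labelling and CE. DMSO-normalized gain-of-signal fit.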

[19] = biological target: Oxysterols receptor LXR-alpha (Homo sapiens) (UniProt Q13133); assay: ATG_LXRa_TRANS: Attagene TRANS-FACTORIAL HepG2 Assay for human Liver X Receptor alpha (LXRa) (AID 2282980; active means hit-call score of the fitted dose curve at least 0.9, where 1 is the maximum); conditions: HepG2 Attagene TRANS reporter, LXRa transactivation
Method in brief: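 In this multiplexed TRANS system, compounds act on HepG2 cells carrying GAL4-UAS reporter units and a receptor-GAL4 fusion for 24 h. Induced reporter RNA is amplified, fluorescently labelled and sized by capillary electrophoresis, with DMSO as baseline.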

Measured: AC50

CC(C)C(=O)OCc1ccccc1
not listed: [12] | [13] | [14] | [15] | [16] | [17] | [18] | [19]
inactive: all other assays above

O=S(=O)(O)CCC(F)(F)C(F)(F)C(F)(F)C(F)(F)C(F)(F)C(F)(F)C(F)(F)C(F)(F)F
active: [2] 40 µM | [9] 91.8 µM
not listed: [16] | [17] | [18] | [19]
inactive: all other assays above

CCCCCCCCCCCC(=O)Cl
active: [12] 67.6 µM | [8] 123 µM | [9] 74.5 µM
not listed: [13] | [14] | [15] | [19]
inactive: all other assays above

COc1ccccc1C=O
not listed: [13] | [14] | [15] | [17] | [18] | [19]
inactive: all other assays above

CCCCCCCCCc1ccc(OCCO)cc1
active: [4] 17.6 µM | [9] 5.92 µM
inactive: [1] | [2] | [18] | [5] | [6] | [7] | [8] | [10] | [11]

CCc1cccc(C)c1N(C(=O)C(=O)O)C(C)COC (centres undefined)
not listed: [12] | [13] | [14] | [15] | [16] | [17] | [18]
inactive: all other assays above

CC(C)CCCC(C)CCO (centres undefined)
active: [13] 36.4 µM | [14] 26.7 µM | [15] 33.9 µM
not listed: [17] | [18] | [19]
inactive: all other assays above

COCCOCCC[Si](C)(O[Si](C)(C)C)O[Si](C)(C)C
active: [4] 19 µM | [9] 1.64 µM | [10] 3.74 µM
not listed: [13] | [14] | [15] | [19]
inactive: all other assays above

CCN=c1cc2oc3cc(NCC)c(C)cc3c(-c3ccccc3C(=O)OCC)c-2cc1C
inactive: [1] | [2] | [18] | [3] | [4] | [5] | [7] | [8]
active: [6] 17.5 µM | [9] 0.132 µM | [10] 7.4 µM | [11] 1.56 µM

NCC(F)(F)C(F)(F)C(F)(F)C(F)(F)C(F)(F)C(F)(F)C(F)(F)C(F)(F)F
not listed: [16] | [17] | [19]
inactive: all other assays above

COC(=O)c1ccc(C=O)cc1
not listed: [12] | [13] | [14] | [15] | [17] | [18] | [19]
inactive: all other assays above

CC(=O)C=O
not listed: [3] | [12] | [13] | [14] | [15] | [16] | [17] | [19]
inactive: all other assays above

CSc1ccc(Cl)cc1
not listed: [3] | [12] | [13] | [14] | [15] | [16] | [19]
inactive: all other assays above

CCN(CC)c1ccc(C=O)c(O)c1
active: [11] 70.5 µM
not listed: [16] | [17]
inactive: all other assays above

CN(C(=O)C(F)(F)C(F)(F)C(F)(F)F)[Si](C)(C)C
not listed: [3] | [16] | [19]
inactive: all other assays above

F[Si-2](F)(F)(F)(F)F
not listed: [13] | [14] | [15] | [19]
inactive: all other assays above

CCC/C=C/CO
not listed: [8] | [13] | [14] | [15] | [16] | [18] | [19]
inactive: all other assays above

CCCCCC/C=C/CCCCCCCC(=O)O
active: [12] 67.1 µM
not listed: [13] | [14] | [15] | [16] | [17] | [19]
inactive: all other assays above

CCN(CC)c1ccc2c(c1)Oc1cc(N(CC)CC)ccc1C21OC(=O)c2ccccc21
active: [9] 34.8 µM | [13] 2.97 µM | [14] 11.2 µM
not listed: [12] | [16] | [17] | [19]
inactive: all other assays above
